{"source": "the supplement of paper PMC10498489", "note": "In all, about 2,300 compounds went through this assay and about 330 (14%) showed activity. These entries were drawn from the full list. Values without a mark were called inactive.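 Rule for the calls: active = median modified Z-score above 1.96; inactive = 1.96 or below.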"}
{"system": "HepG2 Srxn1-GFP reporter cells (+30 nM CDDO-Me)", "test": "Srxn1-GFP intensity median modified Z-score relative to plate median; higher = stronger NRF2 / oxidative stress reporter activation, active = hit call of the paper", "details": "10 µM; exposure time: 24h", "in_short": "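Per-cell cytoplasmic GFP was measured on confocal images of formaldehyde-fixed, Hoechst-stained HepG2 Srxn1-GFP BAC reporter cells, excluding images with fewer than 100 cells. Before this, the cells (20,000 per well, 96-well plates) were co-exposed for 24 h to compound at 10 μM and an NRF2 activator at 30 nM with ≤0.1% DMSO, in three replicate plates. Each value is the median over replicates of the per-plate modified Z-score of GFP intensity. That score was scaled with 1.4826 × median absolute deviation.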"}
{"molecule": "CC(C)CCCC(C)C1CCC2C3=CCC4CC(O)CCC4(C)C3CCC21C", "note": "(stereo unspecified) [euspeclibcmpd1991]", "Srxn1-GFP intensity median modified Z-score": -0.131}
{"molecule": "Cc1cnc(C(=O)O)c[n+]1[O-]", "note": "[euspeclibcmpd1196]", "Srxn1-GFP intensity median modified Z-score": -0.419}
{"molecule": "C[C@H]1c2cccc(O)c2C(=O)C2C(=O)[C@]3(O)C(=O)C(C(N)=O)C(=O)C(N(C)C)[C@@H]3[C@@H](O)[C@@H]21", "note": "(stereo partly specified) [euspeclibcmpd105]", "Srxn1-GFP intensity median modified Z-score": -1.04}
{"molecule": "CC(=O)OCC(=O)[C@@]1(O)[C@H](OC(C)=O)CC2C3CC=C4CC(=O)C=C[C@]4(C)[C@@]3(F)[C@@H](O)C[C@@]21C", "note": "(stereo partly specified) [euspeclibcmpd1284]", "Srxn1-GFP intensity median modified Z-score": -0.169}
{"molecule": "COc1ccc(-c2oc3c(CC=C(C)C)c(O[C@@H]4O[C@H](CO)[C@@H](O)[C@H](O)[C@H]4O)cc(O)c3c(=O)c2O[C@@H]2O[C@@H](C)[C@H](O)[C@@H](O)[C@H]2O)cc1", "note": "[euspeclibcmpd2338]", "Srxn1-GFP intensity median modified Z-score": 0.366}
{"molecule": "COC1C(O)C(O)C(O)[C@@H](O)C1O", "note": "(stereo partly specified) [euspeclibcmpd1333]", "Srxn1-GFP intensity median modified Z-score": -0.525}
{"molecule": "COc1ccc(/C=C/C(=O)O)cc1OC", "note": "[euspeclibcmpd2368]", "Srxn1-GFP intensity median modified Z-score": -0.475}
{"molecule": "CC(NS(=O)(=O)c1cccc(Cl)c1)C1CCCO1", "note": "(stereo unspecified)", "Srxn1-GFP intensity median modified Z-score": 1.74}
{"molecule": "O=c1cc(-c2ccccc2)oc2ccc(O)cc12", "note": "[euspeclibcmpd1505]", "Srxn1-GFP intensity median modified Z-score": 0.447}
{"molecule": "CCC(C)C(=O)O[C@H]1C[C@@H](C)C=C2C=C[C@H](C)[C@H](CC[C@@H]3C[C@@H](O)CC(=O)O3)[C@H]21", "note": "(stereo partly specified) [euspeclibcmpd875]", "Srxn1-GFP intensity median modified Z-score": -0.147}
{"molecule": "C=CCCCCCCCCC(=O)O", "note": "[euspeclibcmpd2049]", "Srxn1-GFP intensity median modified Z-score": 0.331}
{"molecule": "CC(C)c1c(C(=O)Nc2ccccc2)c(-c2ccccc2)c(-c2ccc(F)cc2)n1CC[C@@H](O)C[C@@H](O)CC(=O)O", "note": "[euspeclibcmpd2076]", "Srxn1-GFP intensity median modified Z-score": 0.0135}
{"molecule": "O=C(O)c1ccccc1OP(=O)(O)O", "note": "[euspeclibcmpd1073]", "Srxn1-GFP intensity median modified Z-score": -0.579}
{"molecule": "N=C(N)N=C(N)N1CCOCC1", "note": "[euspeclibcmpd1191]", "Srxn1-GFP intensity median modified Z-score": -0.583}
{"molecule": "OCCN1C[C@@H](O)[C@@H](O)C(O)C1CO", "note": "(stereo partly specified) [euspeclibcmpd679]", "Srxn1-GFP intensity median modified Z-score": 0.73}
{"molecule": "COC(=O)C(Cc1ccccc1)NC(=O)C(N)CC(=O)O", "note": "(stereo unspecified) [euspeclibcmpd740]", "Srxn1-GFP intensity median modified Z-score": -0.355}
{"molecule": "COc1cccc(O)c1O", "note": "[euspeclibcmpd1624]", "Srxn1-GFP intensity median modified Z-score": "10.7 (active)"}
{"molecule": "C[C@H](CCC(=O)NCC(=O)O)[C@H]1CCC2C3C(C[C@H](O)[C@@]21C)[C@@]1(C)CC[C@@H](O)CC1C[C@H]3O", "note": "(stereo partly specified) [euspeclibcmpd1671]", "Srxn1-GFP intensity median modified Z-score": -0.257}
{"molecule": "CCN(CC)CCc1nc(-c2ccccc2)no1", "note": "[euspeclibcmpd2430]", "Srxn1-GFP intensity median modified Z-score": "10.5 (active)"}
{"molecule": "CC(=O)c1ccc(S(=O)(=O)CC(=O)NC2CCCC2)cc1", "Srxn1-GFP intensity median modified Z-score": 1.37}
{"molecule": "CC1=C(C(=O)O)N2C(=O)[C@@H](NC(=O)C(N)c3ccc(O)cc3)[C@H]2SC1", "note": "(stereo partly specified) [euspeclibcmpd47]", "Srxn1-GFP intensity median modified Z-score": 0.774}
{"molecule": "O=c1c(CC[S+]([O-])c2ccccc2)c(O)n(-c2ccccc2)n1-c1ccccc1", "note": "(stereo unspecified) [euspeclibcmpd282]", "Srxn1-GFP intensity median modified Z-score": -0.197}
{"molecule": "NCCC[C@H](N)CC(=O)NC1CNC(=O)C([C@H]2C[C@H](O)NC(N)=N2)NC(=O)C(C=NC(N)=O)NC(=O)[C@H](CO)NC(=O)[C@H](CO)NC1=O", "note": "(stereo partly specified) [euspeclibcmpd994]", "Srxn1-GFP intensity median modified Z-score": -0.33}
{"molecule": "Cc1coc2c1C(=O)C(=O)c1c-2ccc2c1CCCC2(C)C", "note": "[euspeclibcmpd1647]", "Srxn1-GFP intensity median modified Z-score": "2.22 (active)"}
{"molecule": "C[C@H]1[C@H]2CCC3C4CC=C5C[C@@H](N(C)C)CC[C@]5(C)C4CC[C@@]32CN1C", "note": "(stereo partly specified) [euspeclibcmpd1801]", "Srxn1-GFP intensity median modified Z-score": -0.317}
{"molecule": "COc1cc(C(=O)OCCCN2CCCN(CCCOC(=O)c3cc(OC)c(OC)c(OC)c3)CC2)cc(OC)c1OC", "note": "[euspeclibcmpd1946]", "Srxn1-GFP intensity median modified Z-score": "6.07 (active)"}
{"molecule": "COc1ccc(-c2cc(=O)c3c(O)c(OC)c(OC)c(OC)c3o2)cc1", "note": "[euspeclibcmpd2317]", "Srxn1-GFP intensity median modified Z-score": 0.184}
{"molecule": "N[C@@H]1CCCC[C@H]1N", "note": "[euspeclibcmpd2386]", "Srxn1-GFP intensity median modified Z-score": 1.79}
{"molecule": "COc1ccc2c(c1)OCc1c-2oc2cc(OC)ccc12", "note": "[euspeclibcmpd1708]", "Srxn1-GFP intensity median modified Z-score": "13.6 (active)"}
{"molecule": "CN1CCc2c(c3ccccc3n2Cc2ccccc2)C1", "note": "[euspeclibcmpd1060]", "Srxn1-GFP intensity median modified Z-score": -0.511}
{"molecule": "CCC(=O)OCC(=O)[C@@]1(OC(=O)CC)[C@@H](C)CC2C3CC=C4CC(=O)C=C[C@]4(C)C3(F)[C@@H](O)C[C@@]21C", "note": "(stereo partly specified) [euspeclibcmpd541]", "Srxn1-GFP intensity median modified Z-score": -0.359}
{"molecule": "CCC(=O)O[C@]1(C(=O)CCl)[C@@H](C)CC2C3CC=C4CC(=O)C=C[C@]4(C)[C@@]3(F)[C@@H](O)C[C@@]21C", "note": "(stereo partly specified) [euspeclibcmpd633]", "Srxn1-GFP intensity median modified Z-score": 0.492}
{"molecule": "C=c1cc(O)c2c(O)c3c(O)c(=C)cc(O)c3c(O)c2c1O", "note": "[euspeclibcmpd2077]", "Srxn1-GFP intensity median modified Z-score": -0.258}
{"molecule": "Nc1ccc2cc3ccc(N)cc3nc2c1", "note": "[euspeclibcmpd1172]", "Srxn1-GFP intensity median modified Z-score": "35.6 (active)"}
{"molecule": "CC(=O)S[C@@H]1C=C2CC(=O)CC[C@]2(C)[C@H]2CC[C@@]3(C)[C@@H](CC[C@@]34CCC(=O)O4)C12", "note": "(stereo partly specified) [euspeclibcmpd269]", "Srxn1-GFP intensity median modified Z-score": -0.784}
{"molecule": "O=S(=O)(O)c1cc(N=C=S)ccc1C=Cc1ccc(N=C=S)cc1S(=O)(=O)O", "note": "[euspeclibcmpd1825]", "Srxn1-GFP intensity median modified Z-score": -0.132}
{"molecule": "CCOc1cccc(C(=O)c2ccc(O)c(O)c2O)c1", "note": "[euspeclibcmpd1514]", "Srxn1-GFP intensity median modified Z-score": -0.219}
{"molecule": "NC[C@@H]1CC[C@@H](N)[C@@H](O[C@H]2[C@H](O)[C@@H](O[C@H]3O[C@H](CO)[C@@H](O)[C@H](N)[C@H]3O)[C@H](N)C[C@@H]2N)O1", "note": "[euspeclibcmpd1045]", "Srxn1-GFP intensity median modified Z-score": -0.0322}
{"molecule": "COCCCOc1cc(C[C@@H](C[C@H](N)[C@@H](O)CC(C(=O)NCC(C)(C)C(N)=O)C(C)C)C(C)C)ccc1OC", "note": "(stereo partly drawn) [euspeclibcmpd873]", "Srxn1-GFP intensity median modified Z-score": 0.194}
{"molecule": "CC1(C)C(=O)C2C[C@@]3(O)C4=CC(=O)O[C@@H](c5ccoc5)[C@]4(C)CCC3[C@](C)(C2=O)[C@H]1CC(=O)O", "note": "(stereo partly specified) [euspeclibcmpd1558]", "Srxn1-GFP intensity median modified Z-score": -0.051}
{"molecule": "CCN(CCO)CCCC(C)N=c1cc[nH]c2cc(Cl)ccc12", "note": "(stereo unspecified) [euspeclibcmpd728]", "Srxn1-GFP intensity median modified Z-score": 0.226}
